# Source: PubChem BioAssay AID588342 (National Center for Advancing Translational Sciences (NCATS), 2011)
# Among all 360,000 compounds or so, about 25,000 (6.9%) were called active. Not shown: some 9% with an inconclusive outcome. Calls come from the whole dose curve; as a rule, active = well fitted inhibition curve with a large enough effect; inconclusive = small, poorly fitted or top-dose-only effect; inactive = flat fitted curve, though single readings scatter. The list comes from a sample in which actives are over-represented; it also holds similar structures and randomly drawn compounds.
# Molecular target: Luciferin 4-monooxygenase (Photinus pyralis) (UniProt P08659)
# Sequence (P08659 whole entry, looked up): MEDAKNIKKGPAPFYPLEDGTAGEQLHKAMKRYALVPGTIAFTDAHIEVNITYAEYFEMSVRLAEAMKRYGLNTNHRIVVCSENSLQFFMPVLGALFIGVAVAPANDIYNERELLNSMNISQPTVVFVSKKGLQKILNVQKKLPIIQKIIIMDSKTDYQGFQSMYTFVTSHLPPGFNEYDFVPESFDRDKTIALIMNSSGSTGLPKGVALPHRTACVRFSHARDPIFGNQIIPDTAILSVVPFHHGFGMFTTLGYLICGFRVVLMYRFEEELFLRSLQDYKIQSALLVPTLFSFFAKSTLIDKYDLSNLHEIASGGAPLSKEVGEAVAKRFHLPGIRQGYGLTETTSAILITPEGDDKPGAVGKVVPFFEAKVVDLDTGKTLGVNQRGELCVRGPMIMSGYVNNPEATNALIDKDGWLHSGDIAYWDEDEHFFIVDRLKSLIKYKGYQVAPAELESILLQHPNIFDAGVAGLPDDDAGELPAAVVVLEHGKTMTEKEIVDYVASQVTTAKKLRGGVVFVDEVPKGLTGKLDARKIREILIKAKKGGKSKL
# Assay: qHTS profiling assay for firefly luciferase inhibitor/activator using purifed enzyme and Km concentrations of substrates (counterscreen for miR-21 project); note: nearly all actives have a fitted effect of over 55% in size;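 for activity change, negative = inhibition: plate controls were vehicle for no effect and reference inhibitor for full effect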
# Conditions: purified FLuc, luminescence inhibition; series mostly up to 57.5 µM; activity change, negative = inhibition: at the top concentration
# In short: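 Purified P. pyralis luciferase, 10 nM final, with Km-level 10 uM D-luciferin and 10 uM ATP in 50 mM Tris acetate pH 7.5, 10 mM Mg acetate, 0.01% Tween-20, 0.05% BSA; 6-point qHTS titration about 60 µM downward; luminescence read.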
# Potency is the fitted concentration of half-maximal effect.
SMILES,"activity change, negative = inhibition",Potency
COc1ccc(C2=NC3(CCCCC3)N(CC(=O)Nc3ccc(C(C)C)cc3)C2=O)cc1,3.81% (inactive),
Brc1ccc(C2CC(c3ccccc3)=Nc3ccccc3N2)cc1 (stereo unspecified),,26.9 µM (active)
O=C(NCC(=O)N(Cc1cccs1)C(C(=O)NC1CCCCC1)c1ccco1)c1cccs1 (stereo unspecified),0.0391% (inactive),
Cc1cc(C)n(C(=O)c2ccc(S(=O)(=O)N3CCCC3)cc2)n1,-0.0836% (inactive),
COCCCNC(NC(=O)c1ccc(C)cc1)C(Cl)(Cl)Cl (stereo unspecified),-0.651% (inactive),
CCCn1c(C)cc(/C=C(\C#N)C(=O)OCC(=O)Nc2cc(OC)c(OC)c(OC)c2)c1C,,13.5 µM (active)
O=C(NCC1CCCO1)c1ccccc1-c1nc(-c2ccccc2Cl)no1 (stereo unspecified),,12 µM (active)
CCOC(=O)CSc1nc2ccc(C)cc2[nH]1,,16.9 µM (active)
Brc1ccc(CN2CC[C@H]3C=CCc4cccc(c43)C2)cc1,-0.129% (inactive),
CCc1ccc(CNC(=O)c2ccc(CS(=O)c3ccc(Br)cc3)o2)cc1 (stereo unspecified),-16.3% (inactive),
CCCc1cc(-c2n[nH]c(=S)n2Cc2ccccc2)cs1,-0.86% (inactive),
O=C(COc1ccc(Cl)cc1)Nc1ccc2c(c1)OCO2,,19 µM (active)
Cc1nnc(C)n1/N=C/c1ccc(C(C)C)cc1,-14.6% (inactive),
O=C(NNc1ncnc2c1cnn2-c1ccccc1)c1ccco1,-1.66% (inactive),
O=C(CCN1C(=O)c2ccccc2C1=O)C1=NN[C@@H]2C(=O)N(c3ccc(F)cc3)C(=O)[C@H]12,-0.377% (inactive),
Cc1cccc(-n2cnc(C(=O)Nc3cccnc3)c2)n1,,10.7 µM (active)
Cc1nc2ccccc2nc1N/N=C/c1ccc(O)cc1O,,12 µM (active)
CCOC(=O)c1c(C)[nH]c(C)c1S(=O)(=O)N(C)CC(=O)N1CCN(c2ccccc2)CC1,-1.32% (inactive),
CCOC(=O)CNC(=O)c1cc2c(=O)n3cccc(C)c3nc2s1,-11.1% (inactive),
CCCc1nc2ccccc2c(C(=O)OCC(=O)c2ccc3c(c2)NC(=O)CO3)c1CC,-0.523% (inactive),
CC(=O)NC(c1cccs1)c1cc(Br)c2cccnc2c1O (stereo unspecified),-0.554% (inactive),
Cc1nc2ccccn2c(=O)c1NC(=O)c1cccs1,-0.785% (inactive),

SMILES,"activity change, negative = inhibition",Potency
COc1ccc(NC(=O)c2sc(N3CCOCC3)nc2-c2ccccc2)c(OC)c1,-2.03% (inactive),
CS(=O)(=O)N1CCN(C(=O)Cc2ccccc2)CC1,3.89% (inactive),
CC(=O)c1ccc(NC(=O)CSc2nc(-c3ccccc3F)nc3c2c(=O)n(C)c(=O)n3C)cc1,4.57% (inactive),
CC(=O)c1ccc(N2CCN(C(=O)CCc3ccccc3)CC2)cc1,-8.99% (inactive),
CCOc1cccc(CNC(=O)c2ccc(N3CCCC3)c(NC(=O)Nc3ccccc3CC)c2)c1,0.552% (inactive),
Cc1cccc(C)c1NC(=O)CNC(=O)C1CCCC1,4.17% (inactive),
Oc1ccccc1-c1nc2ccc(Cl)cn2c1Nc1ccc2c(c1)OCCO2,-18.4% (inactive),
Cc1cccc(N(CC(=O)Nc2ccc(-c3nc4ccc(C)cc4s3)cc2)S(C)(=O)=O)c1,,5.36 µM (active)
CC(Oc1ccc(Br)cc1)C(=O)NC1CCCCCC1 (stereo unspecified),-13% (inactive),
Cc1ccc(OCc2nc3ccccc3n2C)cc1,,3.01 µM (active)
COc1ccc(C(=O)Nc2ccc(N3CCC(C)CC3)cc2)cc1Br,-1.07% (inactive),
Cc1c(C)n2c(SCC(=O)N3CCCC3)nnc2[nH]c1=O,-1.87% (inactive),
Cc1cc(-c2ccccc2)n2nc(-c3ccccc3)cc2n1,-16.5% (inactive),
CCCCN(C(=O)C1CCC1)c1c(N)n(Cc2ccccc2)c(=O)[nH]c1=O,3.44% (inactive),
COc1cccc2c1cc1c(=O)n(CC(=O)N3CCN(c4cccc(Cl)c4)CC3)nc(C)n12,2.9% (inactive),
O=C(NCc1ccco1)c1cccn2c(=O)c3c4c(sc3nc12)CCCC4,-11.7% (inactive),
Cc1ccc2oc(=O)c3cnn(CC(=O)N4CCN(c5cccc(Cl)c5)CC4)c3c2c1,0.67% (inactive),
O=[N+]([O-])c1ccc(N=Cc2c(O)ccc3ccccc23)cc1,-8.44% (inactive),
Cc1nc2ccccn2c(=O)c1NC(=O)c1c(F)cccc1F,3.3% (inactive),
Cc1ccc(CN2C(=O)SC(Nc3ccccc3)C2=O)cc1 (stereo unspecified),-11.1% (inactive),
CC(=O)c1ccc(NC(=O)COc2ccccc2-c2nc(-c3ccccc3)no2)cc1,3.11% (inactive),
CC(C)CN(Cc1c(O)ccc2c(=O)c(-c3ccccc3)coc12)CC(C)C,4.11% (inactive),

SMILES,"activity change, negative = inhibition",Potency
Cc1ccc(S(=O)(=O)CC(=O)Nc2nnc(C)s2)cc1,0.491% (inactive),
O=c1n(Cc2cccc(C(F)(F)F)c2)c2ccccc2c2nc(-c3ccccc3)nn12,4.37% (inactive),
Cc1cc(C(=O)N/N=C/c2ccccn2)c2ccccc2n1,-0.51% (inactive),
CCn1c(SCC(=O)Nc2nc3ccc(OC)cc3s2)nnc1-c1ccoc1C,,10.7 µM (active)
Fc1cc(F)c2nc(Nc3nc4c(F)cccc4s3)sc2c1,,4.78 µM (active)
Cc1cc(CO)nn1-c1ccc([N+](=O)[O-])cc1,4.75% (inactive),
COC(=O)[C@H](CC(C)C)NC(=O)N1CCCCC1C (stereo partly specified),4.28% (inactive),
COc1ccc(NC(=O)C2CCN(c3ccc(Sc4ccc(C)cc4)nn3)CC2)c(OC)c1,4.7% (inactive),
COc1ccccc1N1CCN(c2ccc(=O)n(CC(=O)NCc3ccc(OC(C)C)cc3)n2)CC1,-8.85% (inactive),
COc1ccc(/C=N/Nc2ncnc3sc4c(c23)CCCC4)cc1O,,1.69 µM (active)
CCc1ccc(NC(=O)CCCc2nnc3n(CCCOC)c(=O)c4sccc4n23)cc1,-0.673% (inactive),
Cc1cccc(C2c3[nH]c4ccccc4c3CCN2C(=O)c2cc(-c3cccn3C)n[nH]2)n1 (stereo unspecified),2.66% (inactive),
Cc1ccc(C(=O)COC(=O)CCN2C(=O)C3C4CCC(C4)C3C2=O)cc1C (stereo unspecified),,10.7 µM (active)
Cc1ccc(C)c(N2CCN(c3ccc4cc(S(=O)(=O)N5CCC(C)CC5)ccc4n3)CC2)c1,0.974% (inactive),
COc1ccc2[nH]c3c(c2c1)CCN(C(=O)CCC1CCCC1)C3c1ccc(F)cc1 (stereo unspecified),-0.437% (inactive),
Oc1c(C=Nc2cccc3nsnc23)ccc2ccccc12,,1.69 µM (active)
Nc1ncc(S(=O)(=O)Nc2ccc(OC(F)(F)F)cc2)cn1,-18.2% (inactive),
N=c1oc2ccccc2cc1C(=O)NCc1ccccc1,,9.53 µM (active)
COc1cccc(N2CCN(C(=O)CCCCCn3c(=O)[nH]c4ccccc4c3=O)CC2)c1,5.13% (inactive),
COc1ccc(N2CCN(c3cc(C)nc4nncn34)CC2)cc1,-7.53% (inactive),
O=C1CC(c2ccc(F)cc2F)c2cc3c(cc2N1)OCO3 (stereo unspecified),-7.02% (inactive),
CCc1ccnc(NC(=O)Nc2ccc(OCc3ccccc3)cc2)c1,-2.87% (inactive),

SMILES,"activity change, negative = inhibition",Potency
CSc1ncccc1C(=O)Nc1ccc(C)cn1,-0.899% (inactive),
CCCC(NCC(=O)Nc1ccccc1C(=O)NC1CC1)c1ccccc1 (stereo unspecified),-1.4% (inactive),
COc1cccc(C2=CC(=O)C[C@H](c3ccc(F)cc3)C2)c1OC,-9.98% (inactive),
COc1ccc(C(CC(=O)c2ccccc2)S(=O)(=O)c2ccccc2)cc1 (stereo unspecified),,0.478 µM (active)
O=C(O)CS/C(=C\c1ccc(F)cc1)c1nc2ccccc2s1,,23.9 µM (active)
COc1ccc2cc(C3=CC(=O)C[C@H](c4ccc5c(c4)OCO5)C3)ccc2c1,3.7% (inactive),
Cc1ccc(C)c(N2CCN(CCCNC(=O)Nc3ccc(Cl)cc3)CC2)c1,1.01% (inactive),
O=C(CN1CCN(C(=O)c2cccc(F)c2)CC1)Nc1ccccc1F,2.19% (inactive),
O=C(/C=C/c1c(F)cccc1Cl)Nc1nn[nH]n1,-18% (inactive),
CCN(CC)S(=O)(=O)c1ccc(C(=O)N=c2sc3cccc(OC)c3n2C)cc1,,inactive
CC(=O)Nc1ccc(NC(=O)CCN2C(=O)C3CC=CCC3C2=O)cc1 (stereo unspecified),4.45% (inactive),
COc1ccc2c(c1OC)C(=O)N(c1ccc(O)cc1)C2,,15.1 µM (active)
COc1ccc(OC)c(CNC(=O)Cn2nc(C)c3c(C)n(-c4ccccc4)nc3c2=O)c1,-2.53% (inactive),
O=C(Nc1ccccc1C(=O)O)c1cc(S(=O)(=O)N2CCCCC2)cs1,,23.9 µM (active)
CC(C)C(=O)Nc1c(O)c2ccccc2[nH]c1=O,-1.52% (inactive),
Cc1cc(NC(=O)COc2ccccc2C#N)no1,,12 µM (active)
Cc1cc(OCC(=O)N(C)c2c(N)n(Cc3ccccc3)c(=O)[nH]c2=O)c(C(C)C)cc1Cl,0.981% (inactive),
Cn1c(=O)c2c(SCC(=O)NCC3CCCO3)nc(-c3ccccc3F)nc2n(C)c1=O (stereo unspecified),4.37% (inactive),
CC(C)c1ccc(OCC(=O)N(Cc2ccc(N(C)C)cc2)C2CCS(=O)(=O)C2)cc1 (stereo unspecified),-0.839% (inactive),
CC(C)CCNC(=O)CC1C(=O)N(Cc2ccccc2)C(C)c2nc3ccccc3n21 (stereo unspecified),6.94% (inactive),
O=C(NCc1cccs1)C1CCN(S(=O)(=O)c2ccc3c(c2)OCCO3)CC1,1.65% (inactive),
Nc1c(N(Cc2ccco2)C(=O)c2cccc(F)c2)c(=O)[nH]c(=O)n1Cc1ccccc1,2.26% (inactive),

SMILES,"activity change, negative = inhibition",Potency
CN1CCN(C2(CNC(=O)COc3ccc(C(C)(C)C)cc3)CCCCC2)CC1,-0.665% (inactive),
CCOC(=O)c1ccc(N2C(=O)c3n[nH]c(-c4ccco4)c3C2c2ccc(O)cc2)cc1 (stereo unspecified),-11.5% (inactive),
Cc1ccc2nc3c(cc(C(=O)NC4CCCCC4)c(=N)n3C(C)C)c(=O)n2c1,-2.1% (inactive),
CCCNc1ncnc2c1c(-c1ccccc1)cn2-c1ccc(OCC)cc1,-5.23% (inactive),
COC(=O)CCC(=O)N1CCCC(CO)(Cc2ccccc2)C1 (stereo unspecified),,15.1 µM (active)
Cn1c(N)c(C(=O)COC(=O)COc2ccc(Cl)cc2)c(=O)n(C)c1=O,0.687% (inactive),
COc1ccc(CC(=O)Nc2nnc3n2CCS3)cc1OC,-3.34% (inactive),
CCC(C)c1ccc(NC(=S)N2CCCC2)cc1 (stereo unspecified),,15.1 µM (active)
COc1ccc(/C(C)=N/Nc2cc(C(F)(F)F)ccc2Cl)c(OC)c1,3.38% (inactive),
O=C(CSc1cccc[n+]1[O-])c1ccc(Cl)cc1,-5.96% (inactive),
CC(=O)c1cccc(NC(=O)C2CCN(C(=O)c3ccccc3Cl)CC2)c1,2.84% (inactive),
Cc1nnc(SCc2cc(=O)c3cc(F)ccc3[nH]2)n1C,-1.2% (inactive),
CCN(CC)c1ccc(NC(=O)Cn2nc3c(cc2=O)CCCC3)c(C)c1,-0.779% (inactive),
CCOc1ccc(CNC(=O)C2CCN(c3nnc(-n4cccc4CNc4ccc(C)cc4)s3)CC2)cc1OC,0.851% (inactive),
CC(Oc1ccccc1[N+](=O)[O-])C(=O)N/N=C/c1ccoc1 (stereo unspecified),2.82% (inactive),
COC(=O)C(C)Oc1ccc2c(c1)O/C(=C\c1cccc(Br)c1)C2=O (stereo unspecified),-19.3% (inactive),
CCOc1ccc(NC(=S)N2CCCCCC2)cc1,-7.6% (inactive),
COc1ccccc1-c1noc(CSc2nnc(-c3ccccc3)n2-c2ccc(C)c(C)c2)n1,-0.724% (inactive),
